Inconclusive results are not listed. Active and inactive are the calls of the source. How the source made its calls: active means hit-call score of the fitted dose curve at least 0.9, where 1 is the maximum; inconclusive means response in the unintended direction; inactive means score below 0.9.

Sequence of human Androgen Receptor (AR), AR (gene 367) (P10275 whole entry, looked up): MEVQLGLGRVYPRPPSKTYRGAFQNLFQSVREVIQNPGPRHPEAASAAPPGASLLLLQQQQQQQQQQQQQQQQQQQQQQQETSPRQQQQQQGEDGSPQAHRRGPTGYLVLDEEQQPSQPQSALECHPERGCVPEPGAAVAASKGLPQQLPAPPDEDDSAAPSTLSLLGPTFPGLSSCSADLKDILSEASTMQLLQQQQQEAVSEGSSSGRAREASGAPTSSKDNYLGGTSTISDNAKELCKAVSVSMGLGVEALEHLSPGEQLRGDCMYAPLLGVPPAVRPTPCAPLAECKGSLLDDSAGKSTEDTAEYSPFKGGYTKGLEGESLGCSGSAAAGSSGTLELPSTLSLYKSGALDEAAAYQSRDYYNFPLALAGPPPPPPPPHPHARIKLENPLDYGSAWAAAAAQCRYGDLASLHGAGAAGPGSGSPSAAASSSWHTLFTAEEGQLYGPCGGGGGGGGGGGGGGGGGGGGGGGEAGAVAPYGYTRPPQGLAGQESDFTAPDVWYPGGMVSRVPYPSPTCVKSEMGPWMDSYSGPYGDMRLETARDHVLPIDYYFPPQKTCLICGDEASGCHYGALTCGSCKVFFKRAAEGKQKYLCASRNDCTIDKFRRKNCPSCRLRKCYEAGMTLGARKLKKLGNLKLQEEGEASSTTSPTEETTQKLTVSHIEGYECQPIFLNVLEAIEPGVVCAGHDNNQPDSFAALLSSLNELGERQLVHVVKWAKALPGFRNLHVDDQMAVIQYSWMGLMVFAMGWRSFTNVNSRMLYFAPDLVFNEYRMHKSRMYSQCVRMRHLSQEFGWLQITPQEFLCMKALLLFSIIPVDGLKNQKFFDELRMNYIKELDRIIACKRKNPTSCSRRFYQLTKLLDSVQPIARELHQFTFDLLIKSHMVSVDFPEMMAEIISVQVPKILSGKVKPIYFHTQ

The assay concerns the target human Androgen Receptor (AR), AR (gene 367) (UniProt P10275). The assay can be described thus: ATG_hAR_EcoTox2: Attagene TRANS-FACTORIAL EcoTox-2 HepG2 Assay for human Androgen Receptor (AR). As for the experimental part:
ATG_EcoTox2 is a cell-based, multiplexed assay created by modifying the existing Attagene TRANS-FACTORIAL system to include a panel of nuclear receptors from some or all the following species: human (Homo sapiens), african clawed frog (Xenopus laevis), rainbow trout (Oncorhynchus mykiss), japanese medaka (Oryzias latipes), and zebrafish (Danio rerio). The ECOTOX2-FACTORIAL format uses HepG2, a human liver cell line, with measurements taken at 24 hours after chemical dosing in a 24-well plate. ATG_hAR_EcoTox2 is one of 29 assay components calculated in the ATG_EcoTox2 assay. It is designed to make measurements of mRNA induction, a form of inducible reporter, as detected with fluorescence intensity signals by Reverse transcription polymerase chain reaction (RT-PCR) and Capillary electrophoresis technology.The assay endpoint ATG_hAR_EcoTox2 was analyzed in the positive analysis fitting direction relative to DMSO as the negative control and baseline of activity. Using a type of inducible reporter, measures of mRNA for gain-of-signal activity can be used to understand the reporter gene at the transcription factor-level as they relate to the gene AR. Furthermore, this assay endpoint can be referred to as a primary readout, because this assay has produced multiple assay endpoints where this one serves a reporter gene function. To generalize the intended target to other relatable targets, this assay endpoint is annotated to the nuclear receptor intended target family, where the subfamily is steroidal.
Human liver HepG2 cells are transiently transfected with multiple reporter transcription units (MRTUs) in 6-well plates using FuGene 6 reagent (Roche; 3 ml FuGene/1 mg DNA). The MRTU constructs are regulated by a cis-regulating element (promoter). Each RTU expresses a GAL4-UAS that regulates the transcription of a nearby target reporter gene sequence. A major difference between the CIS and TRANS system is that in CIS activities of endogenous TFs are measured, whereas the TRANS assay evaluates changes in activities of exogenous, chimeric NR-Gal4 proteins. […] At the end of 24 hour incubation, total RNA was isolated using TriZol reagent (Invitrogen). The isolated RNA is then reverse-transcribed using oligo(dT) primer and Mo-MLV reverse transcriptase (Invitrogen) with DNAse I (Ambion) treatment for 30 min. The one-tenth of the produced cDNA was amplified by PCR using Taq DNA polymerase (Invitrogen) and two reporter sequence-specific primers. […] The fragments were purified using Qiaquick PCR columns (Qiagen), analyzed on an ABI 3130xL genetic analyzer (Applied Biosystems) with peak positions identified by using a set of X-rhodamine (ROX)-labeled MapMarker1000 molecular weight standards (BioVentures). […]
For `Cc1ccc(C)c(OCCCC(C)(C)C(=O)O)c1`, the result was inactive.
`CC(c1cc2ccccc2s1)N(O)C(N)=O` (centres undefined): the outcome was inactive.
On to `CC(C)OC(=O)C(C)(C)Oc1ccc(C(=O)c2ccc(Cl)cc2)cc1`, for which the compound was called inactive.
`CC(C)(Oc1ccc(C2CC2(Cl)Cl)cc1)C(=O)O` (centres undefined): the call was inactive.

(Values after PubChem BioAssay AID2284370 (EPA ToxCast).)
